These results are taken from PubChem BioAssay AID488890 (Southern Research Specialized Biocontainment Screening …, 2010).

Among all 320,000 compounds or so, about 1,300 (0.41%) were called active. Another 3% or so got no clear call; they are omitted. How the calls were made is not given here. Not all results are given here. Entries with a potency or affinity are not part of this list.

A short description of the assay: growth inhibition of non-replicating M. tuberculosis (AID 488890).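 Further: plate controls were DMSO cells for no effect and high antibiotic wells for full effect.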 The following applies: Mycobacterium tuberculosis non-replicating, at 25 µM, stronger effect = higher value.
By inhibition is commonly meant the change of the read-out against control, counted positive when it falls. Regarding `CCOC(=O)c1nn(-c2ccc(Cl)cc2C)ccc1=O`, the inhibition was -14.1%.
For the compound `Cc1c(C(=O)N(C)C)c2cc(Cl)ccc2n1O`, the inhibition is 8.07%.
As to `Cc1ccccc1NC(=O)OCc1ccccc1`, the inhibition turned out to be 71.6%.
As for `COc1ccc(C(=O)COC(=O)c2ccc(-n3cnnn3)cc2)c(OC)c1`, the inhibition was -4.6%.
Regarding `COc1cccc(C(=O)Nc2ccccc2F)c1`, the inhibition was -15.1%.
Regarding `O=C(COC(=O)/C=C/c1ccco1)NCc1ccc(Cl)cc1`, the inhibition amounted to 44.8%.
For the compound `COc1ccccc1C(=O)OCCN=C1NS(=O)(=O)c2ccccc21`, the inhibition amounted to 3.36%.
As for `O=C(N/N=C/C(Br)=C/c1ccccc1)c1cccnc1`, the inhibition came to 56.4%.
In the case of `CC(/C=N/NC(=O)c1ccncc1)=C\c1ccccc1`, the inhibition was 56.6%.
As to `Cc1ccc2nc(-c3ccccc3)oc(=O)c2c1`, the inhibition turned out to be 76.6%.
`COc1ccc(-n2c(/C=C/c3ccc(O)cc3)nc3ccccc3c2=O)cc1`: the inhibition is 20.1%.
For `COc1ccc(/C=C/c2cc(C(=O)O)c3ccccc3n2)cc1`, the inhibition came to 3.28%.
On to `COc1ccc(-c2csc3nc(-c4ccc(C)cc4)oc(=O)c23)cc1OC`, for which the inhibition is 2%.
Consider `CCOc1ccc(-c2nnc(-c3ccccc3)o2)cc1`, for which the inhibition came to 78.4%.
Then `CCOc1ccc(-c2cc(C(=O)O)c3ccccc3n2)cc1`, with 0.34%.
Turning to `O=[N+]([O-])c1ccc(C=Nc2cccc3ccccc23)s1`, the inhibition is 68.5%.
For the compound `O=c1oc(-c2cccc([N+](=O)[O-])c2)nc2ccccc12`, the inhibition was determined as 67.8%.
Then `O=S(=O)(Cc1ccccc1)N1CCCc2ccccc21`, with 28.1%.
Turning to `Cc1[nH]c2ccc(C(=O)NCCCN(C)C3CCCCC3)cc2c1C`, the inhibition stood at 7.44%.
Take `Cc1sc2nc(SCC(=O)NCCOCCO)n(C)c(=O)c2c1C`: the inhibition was -0.17%.
Next, `Cc1ccc(C(=O)NCC(=O)OCn2nnc3ccccc3c2=O)cc1`: 4.09%.
Consider `Cc1nn(Cc2ccccc2)c2c1C(c1ccc(Cl)cc1)C(C#N)=C(N)O2` (stereo unspecified), for which the inhibition was determined as 11.4%.
In the case of `COC(=O)c1sccc1NC(=O)c1c(-c2ccccc2)noc1C`, the inhibition is 27.9%.
On to `CC1CC(=O)Nc2ccccc2N1C(=O)CN1CCN(C=O)CC1` (stereo unspecified), for which the inhibition came out at 4.41%.
For the compound `c1ccc(C2C3=C(Nc4ncnn42)c2ccccc2CCC3)cc1` (stereo unspecified), the inhibition stood at 9.65%.
Turning to `CCCC(=O)C1=C(O)C(C(=O)OC)C(C)(C)CC1=NC(C)C` (stereo unspecified), the inhibition was -5.24%.
With `CC(C)(C)c1ccc(-n2ncc3c2CCCC3NC(=O)CCN2CCCO2)cc1` (stereo unspecified), the inhibition was determined as 19.6%.
Turning to `COc1cc(OC)cc(-c2cc3ccccc3c(=O)o2)c1`, the inhibition worked out at 9.55%.
On to `O=c1oc(-c2ccco2)nc2ccccc12`, for which the inhibition came out at 28.8%.
Regarding `Cc1c2cnn(CC(=O)Nc3c(F)c(F)cc(F)c3F)c(=O)c2c(C)n1Cc1ccccc1F`, the inhibition was found to be 0.29%.
On to `CN(C)C(CNC(=O)CCOc1ccccc1)c1ccco1` (stereo unspecified), for which the inhibition came out at 13.7%.
`Fc1ccccc1CSc1nc2ncccc2[nH]1`: the inhibition was determined as 23.3%.
Take `Cc1cc(=O)[nH]c(SC/C=C/c2ccccc2)n1`: the inhibition is 69.8%.
Next, `Cn1c(C(=O)N[C@@H](Cc2ccccc2)C(=O)O)cc2cc(F)ccc21`: -8.03%.
As to `Cc1ccc(N2C(=O)NC(NC(=O)C(C)(C)C)(C(F)(F)F)C2=O)cc1C` (stereo unspecified), the inhibition was -24.4%.
`Cc1cc(C)n(-c2nc(SCCN(C)C)c3c4c(sc3n2)COC(C)(C)C4)n1`: the inhibition was 65.5%.
For the compound `Cc1cc(C)n(-c2nc(NCC(C)O)c3c4c(sc3n2)CCCC4)n1` (stereo unspecified), the inhibition stood at 79.3%.
Regarding `Cc1cc(C)n(-c2nc(SCC(=O)O)c3c4c(sc3n2)COC(C)(C)C4)n1`, the inhibition was determined as 78.8%.
Next, `Cc1cc(C)n(-c2nc(NCCCN(C)C)c3c4c(sc3n2)CCCC4)n1`: 75.9%; `O=C1CCCN1CC(O)CS(=O)(=O)Cc1ccccc1` (stereo unspecified): -12.3%; `COc1ccc(C2C(C(C)=O)=C(C)Nc3ncnn32)c(OC)c1OC` (stereo unspecified): -4.13%.
For the compound `Cc1cccn2c(NC(=O)c3cccs3)c(-c3ccccc3)nc12`, the inhibition is -0.63%.
With `c1ccc(-c2nnc(-c3ccccn3)c(-c3ccccn3)n2)nc1`, the inhibition was found to be 10.5%.
As to `Cc1nnc(-c2ccccc2)nc1N(C)C`, the inhibition was found to be 21.8%.
Consider `COc1cc(CNc2ccc3[nH]c(=O)[nH]c3c2)ccc1OCc1ccc(Cl)cc1`, for which the inhibition came to 32.9%.
Then `CCc1ccc(C(=O)COC(=O)CNC(=O)c2ccc(Br)o2)cc1`, with 43.3%; and `CC(=O)c1ccc(OC(=O)c2ccc(Br)o2)cc1`, with 79.1%; and `Cc1ccc(CC(=O)N2CCN(C)CC2)cc1`, with -6.84%.
In the case of `CNc1c([N+](=O)[O-])cnn1-c1ccccc1Cl`, the inhibition was found to be 10.6%.
With `Cc1ccccc1-c1cnn(-c2cccc([N+](=O)[O-])c2)c1N`, the inhibition is 14.7%.
As for `O=C(CSc1n[nH]c(=O)n1-c1cccnc1)Nc1ccccc1Cl`, the inhibition was -0.8%.
In the case of `O=C(Nc1ccccc1N1CCOCC1)C1=NN(c2c(F)c(F)cc(F)c2F)C(=O)CC1`, the inhibition was -3.73%.
`O=C(Nc1nccs1)c1ccc(Cl)c([N+](=O)[O-])c1`: the inhibition is -5.17%.
Take `N#Cc1ccsc1NC(=O)c1cccc([N+](=O)[O-])c1`: the inhibition is 2.42%.
On to `COC(=O)c1ccccc1S(=O)(=O)N1CCC(C(=O)NCC2CCCO2)CC1` (stereo unspecified), for which the inhibition was -9.14%.
As to `CN(C(=O)COC(=O)c1ccc(Cl)cc1N)C1CCCCC1`, the inhibition is 24.6%.
`CN(C(=O)COC(=O)c1cc(NS(=O)(=O)c2cc([N+](=O)[O-])ccc2Cl)ccc1O)C1CCCCC1`: the inhibition stood at 35.1%.
Regarding `CCN(CC)c1ccc(-c2nnc(SCC(=O)Nc3ccccc3C#N)n2-c2ccccc2)cc1`, the inhibition worked out at 41%.
`CC1(C)CC(=O)C2=C(C1)OC(N)=C(C#N)C2c1ccccc1` (stereo unspecified): the inhibition was found to be 24.7%.
Take `CC1(C)CC(=O)C2=C(C1)OC(N)=C(C#N)C2Cc1ccccc1` (stereo unspecified): the inhibition was 25%.
With `Cc1cc2oc(=O)cc(CN3CCc4ccccc43)c2cc1Cl`, the inhibition is -0.24%.
Take `COc1ccc(CCn2c(N)cc(=O)[nH]c2=S)cc1OC`: the inhibition was 10.4%.
`CCOc1ccc(CCNC(=O)CCn2nc(C)c3c(C)n(-c4ccccc4)nc3c2=O)cc1`: the inhibition is -11.8%.
Take `O=C(OCc1cnc(Cl)s1)c1ccccc1Cl`: the inhibition came to 56.8%.
As for `O=C(OCc1cncs1)c1ccccc1Cl`, the inhibition came out at 32.7%.
Next, `CCOC(=O)CSc1nnc(CNC(=O)c2cccs2)n1-c1cccc(C)c1`: 33%.
In the case of `C[C@@H]1CCCCCCCCC(=O)OCCN(C(=O)OC(C)(C)C)[C@H](C)CCCCCCCCC(=O)OCCN(C(=O)OC(C)(C)C)[C@H](C)CCCCCCCCC(=O)OCCN(C(=O)OC(C)(C)C)[C@H](C)CCCCCCCCC(=O)OCCN1C(=O)OC(C)(C)C`, the inhibition is -3.81%.
Consider `Clc1ccc(CSc2nnc(-c3cccnc3)o2)cc1`, for which the inhibition stood at 47.9%.
For `O=[N+]([O-])c1cccc(-c2nnc(SCc3cccnc3)o2)c1`, the inhibition is 43.9%.
In the case of `O=[N+]([O-])c1ccc(CSc2nnc(-c3cnccn3)o2)cc1`, the inhibition came out at 66.9%.
For the compound `Brc1ccc(CSc2nnc(-c3cccnc3)o2)cc1`, the inhibition was -15.4%.
